tim23-1 inh – tim23-1 yeast growth inhibition | inhibition, % at 20 µM | actives 1.3% (n = 330,000) | S. cerevisiae tim23-1 growth, BacTiter-Glo luminescence, 24 h;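 active = growth inhibition of the mutant yeast at or above 50%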;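 note: temperature-sensitive mutant grown at 25 °C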
PfHsp90 set2 – growth inhibition of yeast expressing Plasmodium Hsp90 | S. cerevisiae expressing PfHsp90, BacTiter-Glo ATP, 48 h; yeast lacking PDR1 and PDR3 efflux regulators | inhibition, % at 9.4 µM | actives 0.32% (n = 310,000);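 active = every replicate shows inhibition above about 80%, whatever the replicate mean, limit read from the data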
tim10-1 inh – growth inhibitors of tim10-1 mutant yeast. actives 2.2% (n = 330,000). S. cerevisiae tim10-1 ts strain growth, BacTiter-Glo, 24 h. AID 463190. inhibition, % at 20 µM;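 active = inhibition of at least 40%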;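 note: mutant grown at 25 °C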
NLRP3 yeast inh – blocks the NALP3 inflammasome reconstituted in yeast; Yeast reconstituted NLRP3/ASC/caspase-1, beta-gal luminescence, 24 h; inhibition, % at 10 µM; actives 0.39% (n = 330,000); AID 2825;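 active = inhibition of 50% or more; inactive = inhibition below 50%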
TIM10 inh – TIM10 yeast growth inhibition. S. cerevisiae TIM10 strain growth, BacTiter-Glo luminescence, 24 h. inhibition, % at 10 µM. actives 1.4% (n = 330,000). AID 463195;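 active = inhibition of 40% or more at the single tested concentration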;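 note: wild-type TIM10 isogenic control strain grown at permissive 25 °C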
SKKanGAS inh – inhibitors of SKKanGAS S. pyogenes growth in kanamycin (SK-promoter or general growth effect); BacTiter-Glo, 6 h; inhibition, % at 7.5 µM; actives 1.3% (n = 300,000); AID 1662;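 active = mean replicate score, as percent of positive control median, at least 50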;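 note: strain carries kanamycin resistance gene driven by streptokinase promoter and grows in 40 µg/ml kanamycin; loss of luminescence reflects streptokinase promoter inhibition or plain growth inhibition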
tim10-1 confirm – tim10-1 yeast growth inhibition, confirmed; AID 463213; actives 56% (n = 7,400); shares compounds with tim10-1 inh; S. cerevisiae tim10-1 ts strain growth, BacTiter-Glo, 24 h; inhibition, % at 20 µM;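 active = inhibition of yeast growth at or above a set limit in either of two repeat tests at 20 µM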;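 note: tim10-1 mutant grown at permissive 25 °C to find synthetic lethal compounds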
tim10 confirm – TIM10 yeast growth inhibition, confirmed. S. cerevisiae tim10 strain growth, BacTiter-Glo luminescence, 24 h. actives 63% (n = 4,600). shares compounds with TIM10 inh. inhibition, % at 10 µM;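 active = inhibition of yeast growth at or above a set limit in either of two replicates at 10 µM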; note: this counterscreen used the strain with wild-type TIM10
tim23-1 conf – confirmation of tim23-1 mutant yeast growth inhibitors. shares compounds with tim23-1 inh. actives 83% (n = 4,400). S. cerevisiae tim23-1 growth, BacTiter-Glo luminescence, 24 h. AID 463218. inhibition, % at 20 µM;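 active = inhibition above about 39% in either of two replicate wells at 20 µM, limit read from the data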;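 note: temperature-sensitive tim23-1 mutant grown at 25 °C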
Large screens that a line does not name were inactive (follow-up assays come after a bar, where shown). Compounds with a hit are over-represented: about 4.6% of the library has one in this group of screens.

COc1ccccc1-c1c(C)nn2c(N3CCOCC3)cc(C)nc12	none
Cc1nc2ccccc2n1/N=C/c1ccc([N+](=O)[O-])s1	tim23-1 inh 54.9, tim10-1 inh 76.5, TIM10 inh 62.1, SKKanGAS inh 92.4 | tim10-1 confirm inactive | tim10 confirm inactive | tim23-1 conf 63.4
CNC(=O)/C(C#N)=C/c1cccc(Oc2ccccc2)c1	tim23-1 inh 91.4, tim10-1 inh 86.5, TIM10 inh 78.2 | tim10-1 confirm 90.5 | tim10 confirm 78.2 | tim23-1 conf 79.7
CC(=O)/C=C/c1ccccc1Oc1c(F)c(F)nc(F)c1F	tim23-1 inh 53.8, tim10-1 inh 45.2 | tim10-1 confirm 40.5 | tim23-1 conf 40.3
COc1ccc(-c2cc(-c3c(O)c(OC)c4occc4c3OC)[nH]n2)cc1OC	tim23-1 inh 53.5, tim10-1 inh 50.2 | tim10-1 confirm 31.4 | tim23-1 conf 45.0
CC(=O)CCSc1nnc(-c2cccc(S(=O)(=O)N3CCOCC3)c2)o1	none (no result: PfHsp90 set2)
CN(C)S(=O)(=O)c1cccc(NC(=S)Nc2cc(Cl)cc(Cl)c2)c1	tim23-1 inh 51.7, tim10-1 inh 58.2, TIM10 inh 60.5 | tim10-1 confirm 36.0 | tim10 confirm inactive | tim23-1 conf 44.5
CC(=O)c1ccc(OCC(=O)Nc2ccc3c(c2)CCC3)cc1	none
CCn1c(SCC(=O)N2CCOCC2)nc2c([nH]c3ccccc32)c1=O	none
Cc1ccc(/C=N/NC(=O)c2ccncc2)o1	none
Cc1ncc([N+](=O)[O-])n1CC(=O)Nc1ccc(F)cc1F	none
CC1=C(C#N)c2nc(N)c(C#N)c(C)c2/C1=C\c1ccc(C)cc1	tim23-1 inh 55.9, tim10-1 inh 73.3, TIM10 inh 82.2, SKKanGAS inh 70.6 (no result: PfHsp90 set2) | tim10-1 confirm 89.9 | tim10 confirm inactive | tim23-1 conf 68.3
O=[N+]([O-])c1cccc(-c2csc(Nc3ccccc3)n2)c1	tim23-1 inh 85.6, tim10-1 inh 50.4, TIM10 inh 64.3 (no result: SKKanGAS inh) | tim10-1 confirm 59.0 | tim10 confirm 65.5 | tim23-1 conf 67.2
O=[N+]([O-])c1ccc(/C=N/Nc2nc(N3CCCCC3)nc(N3CCCCC3)n2)o1	tim23-1 inh 50.0, tim10-1 inh 55.2, TIM10 inh 47.8 (no result: PfHsp90 set2) | tim10-1 confirm 45.8 | tim10 confirm inactive | tim23-1 conf 44.1
CC1CC(C)(C)N2C(=O)C(=C(C#N)C#N)c3cccc1c32 (stereo unspecified)	tim23-1 inh 70.0, tim10-1 inh 70.7, TIM10 inh 54.4 | tim10-1 confirm 68.0 | tim10 confirm 42.6 | tim23-1 conf 82.0
C/C(=N\Nc1nc(C)cc(-c2ccccc2)n1)c1ccc(C)o1	tim23-1 inh 52.4, tim10-1 inh 49.1, TIM10 inh 44.8 | tim10-1 confirm 32.5 | tim10 confirm inactive | tim23-1 conf 48.7
c1ccc2c(c1)OCCc1c-2[nH]c2ccccc12	tim23-1 inh 60.8, tim10-1 inh 46.2 | tim10-1 confirm 41.5 | tim23-1 conf 58.0
CNC(=S)N/N=C/c1cn(Cc2c(F)cccc2Cl)c2ccccc12	tim23-1 inh 51.1, tim10-1 inh 47.1, TIM10 inh 57.1 | tim10-1 confirm 37.0 | tim10 confirm inactive | tim23-1 conf 40.0
OCCOCCn1c(C(CO)Nc2nc(-c3cccc(Br)c3)cs2)nc2ccccc21 (stereo unspecified)	none (no result: PfHsp90 set2)
COc1ccc(OCCn2cnc3ccccc32)cc1	none
CCN1CCN(C(=O)c2cc(-c3ccc(Cl)s3)nc3ccccc23)CC1	none
COc1cccc2c1C(=O)c1c(O)c3c(c(O)c1C2=O)C[C@@](O)(C(=O)CO)C[C@@H]3OC1CC(N)C(O)C(C)O1 (stereo partly specified)	none (no result: tim23-1 inh, tim10-1 inh, NLRP3 yeast inh, TIM10 inh, SKKanGAS inh)
NC(=O)N=Nc1c2[nH]c3ccccc3nc-2c2ccccc12	tim23-1 inh 55.8, tim10-1 inh 43.8, TIM10 inh 52.5, SKKanGAS inh 72.1 | tim10-1 confirm 44.7 | tim10 confirm 62.4 | tim23-1 conf 51.9
O=C(O/N=C1\C(=O)N(c2ccccc2)c2ccccc21)C1CC1	tim23-1 inh 68.9, tim10-1 inh 46.8 | tim10-1 confirm 44.4 | tim23-1 conf 64.4
N/C(=N\OC(=O)c1cccs1)c1cccc(Br)c1	tim23-1 inh 79.7, tim10-1 inh 57.3, TIM10 inh 89.9 | tim10-1 confirm 59.0 | tim10 confirm 86.2 | tim23-1 conf 51.2
Cc1ccc(OCc2cc(C(=O)N(C)Cc3cc(C4CC4)n[nH]3)no2)cc1C	none
Nc1ncnc(N2CCOCC2)n1	none (no result: tim23-1 inh, tim10-1 inh, NLRP3 yeast inh, TIM10 inh, SKKanGAS inh)
O=C(Nc1ccc(N2CCOCC2)cc1)c1ccc([N+](=O)[O-])o1	tim23-1 inh 55.0, tim10-1 inh 55.3 | tim10-1 confirm inactive | tim23-1 conf 57.9
CC(OC(=O)C1CCN(S(=O)(=O)c2ccc(Cl)cc2)CC1)C(=O)NC1CCCCC1C (stereo unspecified)	none
COc1ccc(Br)cc1/C=c1\sc2nc(-c3ccco3)nn2c1=O	tim23-1 inh 53.0, tim10-1 inh 54.3, TIM10 inh 41.6 | tim10-1 confirm 44.2 | tim10 confirm 38.5 | tim23-1 conf 54.8
O=S(=O)(c1ccccc1)c1ncc(C(F)(F)F)cc1Cl	tim23-1 inh 52.7, tim10-1 inh 45.9 | tim10-1 confirm inactive | tim23-1 conf 51.5
CSc1nn2cc(CCN3CCOCC3)c(-c3ccc(F)cc3)nc2c1C#N	none (no result: PfHsp90 set2)
CN/C=C1\C(=O)C(C)(C)Oc2ccc3ccc(=O)oc3c21	none
CCOCCCNC(=O)/C(C#N)=C/c1ccc(Cl)c([N+](=O)[O-])c1	tim23-1 inh 86.1, tim10-1 inh 47.3, TIM10 inh 65.9 | tim10-1 confirm 72.8 | tim10 confirm 81.9 | tim23-1 conf 88.2
Cc1cc(=O)n2[nH]cc(-c3ccccc3)c2n1	none
COc1ccc(S(=O)(=O)N2CCCCC2)cc1NC(=O)Cn1cnc2c1c(=O)n(C)c(=O)n2C	none (no result: PfHsp90 set2, SKKanGAS inh)
O=C(N/N=C/c1cc(Br)c(Br)o1)c1ccc2c(c1)OCCO2	tim23-1 inh 53.5, tim10-1 inh 65.0, TIM10 inh 56.6 | tim10-1 confirm 53.4 | tim10 confirm 59.0 | tim23-1 conf 80.1
CCCN(CCC)S(=O)(=O)c1ccc(C(=O)Nc2nnc(CSC)o2)cc1	none
Cc1ccccc1N=Cc1c(O)n(-c2nccs2)c(=O)c2ccccc12	tim23-1 inh 59.4, tim10-1 inh 47.9, TIM10 inh 47.1 | tim10-1 confirm 47.0 | tim10 confirm 45.6 | tim23-1 conf 56.0
Cc1ccc(S(=O)(=O)N2CC(O)CC2C(=O)OCC(=O)Nc2ccc([N+](=O)[O-])cc2C(F)(F)F)cc1C (stereo unspecified)	none (no result: SKKanGAS inh)
CC(=O)c1ccc(N2CCN(C(=O)c3ccc(NC4=NC5CS(=O)(=O)CC5S4)cc3)CC2)cc1 (stereo unspecified)	none

Assay outcomes from PubChem BioAssay.
